# Sampled rows, rich in hits. Any-hit rate of the full collection: about 17%.
# HT1080NT lethal: kills 2HG-producing HT-1080-NT fibrosarcoma cells | HT-1080-NT fibrosarcoma viability, CellTiter-Glo ATP luminescence, 48 h | Potency, µM (titrated, usually from 46.1 µM), actives largely listed as cytotoxic | 1.6% of 360,000 active | AID 686970;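 also: NT is the 2HG producing partner of a matched IDH1 knockdown line; nearly all actives have a fitted effect of over 55% in size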
#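 750 cells/well, RPMI + 5% FBS; 2 h settle, compound pin-transfer, 48 h at 37 degrees C. CellTiter-Glo 10 min RT, luminescence. Normalized to DMSO and media-only wells.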
# TDP1 cell noCPT: qHTS for Inhibitors of human tyrosyl-DNA phosphodiesterase 1 (TDP1): qHTS in cells in absence of CPT. DT40 Tdp1-/- hTDP1 cells, no CPT, ATP luminescence, 48 h. Potency, µM (titrated, usually from 46.2 µM), actives largely listed as inhibitors. 15% of 420,000 active; also: nearly all actives have a fitted effect of over 55% in size
#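 No-CPT arm: Tdp1-/-;hTDP1 DT40 cells (400/well) plus compounds, incubated ≥48 hr at 37 °C. Readout CellTiter-Glo luminescence.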
# TDP1 cell CPT: DT40-hTDP1 cell growth loss with CPT | AID 686979 | chicken DT40 Tdp1-/-;hTDP1 cells + 20 nM CPT, ATP luminescence, 48 h | Potency, µM (series often up to 46.2 µM), actives largely listed as inhibitors | 12% of 420,000 active; also: nearly all actives have a fitted effect of over 55% in size
#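 Cell growth measured by CellTiter-Glo luminescence after a minimum 48 h, 37 C compound exposure with 20 nM CPT in Tdp1-knockout DT40 cells stably expressing hTDP1, seeded 400/well; qHTS titration format.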
# HepG2 viability: HepG2 cytotoxicity, counter-screen for TGF-b inhibitors; HepG2 CAGA-GFP viability, ATP luminescence, 18 h; Potency, µM (top dose mostly 46.1 µM), hits mostly cytotoxic; 0.76% of 410,000 active
#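 CellTiter-Glo luminescence gave cytotoxicity after 18 hours at 37 degrees C. The cells were HepG2 CAGA-GFP in 1% FBS DMEM, stimulated with 500 pg/mL TGF-beta after compound addition. %Activity was normalised to no-cell wells (complete cell-killing) and DMSO (no toxicity), and curves were fitted and classified.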
# TGFb SMAD3 inh: inhibitors of TGF-b signaling; HepG2 CAGA-GFP TGF-b/SMAD3 reporter, GFP fluorescence, 18 h; TGF-beta stimulated, 500 pg/mL final; Potency, µM (doses to about 46.1 µM), usual class: inhibitors; 1.2% of 410,000 active; also: nearly all actives have a fitted effect of over 65% in size
#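 HEPG2 CAGA-GFP, 1000 cells/well; 2 h settle, 37 C; cpd via pin tool; TGF-b 500 pg/mL final; 18 h, 37 C; GFP imaging ex488/em500-530; %Activity normalised to -TGF-b and +DMSO controls; CRC fit, curve class.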
# HT1080 IDH1KD tx: HT-1080 IDH1 knockdown cell toxicity (counter line); HT-1080 IDH1 knockdown viability, ATP luminescence, 48 h; Potency, µM (series often up to 46.1 µM), hits mostly cytotoxic; 2% of 360,000 active
#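 IDH1KD HT-1080 cells, 750/well, RPMI + 5% FBS; compound pinned after 2 h settling; 48 h, 37 °C; CellTiter-Glo luminescence; % activity normalised to DMSO and no-cell wells; curves fitted, classed by r2 and efficacy.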
# Hits are given with their value; – = inactive; ? = inconclusive; · = no result given; [ ] = remark or other dose. Calls follow the shape of the dose curve; as a rule, active = well fitted curve in the direction sought with a large enough effect; inconclusive = small, poorly fitted or top-dose-only effect, or another doubt; inactive = no such curve, though single readings can be large; an effect the other way counts as inactive or inconclusive.
SMILES,HT1080NT lethal,TDP1 cell noCPT,TDP1 cell CPT,HepG2 viability,TGFb SMAD3 inh,HT1080 IDH1KD tx
CCOC(=O)C1=CN(Cc2cccc(F)c2)S(=O)(=O)NC1c1ccc(F)c(Cl)c1 (stereo not drawn),26µM,?,?,–,16µM,?
CCOC(=O)c1cccc(NC(=O)c2oc3c(c2C)-c2nn(CC)cc2CC3)c1,·,?,?,–,–,·
COc1cc(/C=C(\C#N)c2nc3ccccc3s2)ccc1OCC(=O)Nc1ccccc1,–,4.61µM,5.17µM,–,–,–
CCN1CCN(C(c2ccc(C)cc2)c2sc3nc(-c4ccco4)nn3c2O)CC1 (stereo not drawn),·,–,–,–,–,·
COC(=O)c1sccc1NC(=S)N1C(C)CCCC1C (stereo not drawn),–,–,–,–,–,–
COC(=O)[C@@H](NC(=O)C1CCCN(c2nc(C)c3ccc(C)cc3n2)C1)C(C)C (stereo partly drawn),·,?,–[9.04 µM],·,·,·
CCCCCCCCCCOc1cc2c(=O)c(C(=O)OCC)c[nH]c2cc1OCC,·,–,–,·,·,·
Cn1c(O)c(N=NC(=S)Nc2ccccc2F)c2cc(S(=O)(=O)N3CCOCC3)ccc21,–,5.8µM,5.2µM,–,?,?
CC1=C(C(=O)N(C(C)C)C(C)C)CC(CC(=O)NC2CCCCC2)C(=O)N1CCC1=CCCCC1 (stereo not drawn),–,23µM,?,–,?,–
Cc1cc2c(cc1C)-n1nnnc1C(N(Cc1ccccc1)Cc1ccccc1)C(=O)N2 (stereo not drawn),–,21µM,?,·,·,–
CC1CCCC(C)N1CC(O)COCc1ccccc1 (stereo not drawn),–,–,–,–,–,–
O=C(COc1ccc(/C=C\[N+](=O)[O-])cc1)N1CCOCC1,–,?,?,–,–,–
CN(C)CCCNC(=S)N1CCC(C(=O)c2ccc(Cl)cc2)CC1,–,16.4µM,23.1µM,–,–,–
Cc1ccc2c(c1)[C@@H]1[C@H](CO2)[C@H](c2ccccc2)[C@]2(C)C(=O)N[C@H](C)C(=O)N12,–,?,?,–,–,–
c1ccc(N=c2nc(-c3ccccc3)n(-c3ccccc3)s2)cc1,·,5.6µM,6.3µM,–,2.8µM,·
N#Cc1ccc(CSc2nc3c(c(=O)[nH]2)CCC3)cc1,·,–,–,–,–,·
COc1ccc(NC(=O)c2ccc3[nH]c(C)cc(=O)c3c2)cc1,·,–,–,–,–,·
Nc1ncc2[nH]c(N)nc2n1,–,–,–,–,–,–
COc1ccc(N(CC(=O)Nc2ccccc2OC)S(=O)(=O)c2ccc(NC(C)=O)cc2)cc1,?,5.2µM,5.2µM,–,–,?
CC1CCN(S(=O)(=O)c2ccc3ncn(CC(=O)N4CCN(C)CC4)c(=O)c3c2)CC1,–,–,–,–,–,–
O=c1c2[nH]c3ccccc3c2nc(SCc2ccccc2F)n1-c1ccc(F)cc1,·,?,?,–,–,·
COc1cccc(N2CCN(C(=O)c3cnn(-c4ccc(C)cc4C)c3C3CCN(C(=O)OC(C)(C)C)CC3)CC2)c1,·,21µM,?,–,?,·
COc1ccc(S(=O)(=O)N(CCc2ccccc2)CC(=O)Nc2ccc(C)c(C)c2)cc1OC,·,16µM,15µM,–,–,·
CCOC(=O)N1CCc2c(sc(NCc3cccs3)c2C(=O)Nc2ccc(OC)cc2OC)C1,·,?,?,–,10µM,·
COc1cc(C(=O)OCC(=O)N2CCN(S(=O)(=O)c3ccc(C)cc3C)CC2)c([N+](=O)[O-])cc1OC,–,21µM,?,–,–,–
SMILES,HT1080NT lethal,TDP1 cell noCPT,TDP1 cell CPT,HepG2 viability,TGFb SMAD3 inh,HT1080 IDH1KD tx
Cc1cccc(N2CCN(C(=O)c3cc(=O)[nH]c4ccccc34)CC2)c1C,–,–,?,–,–,–
Cc1ccc2nc(-c3ccc(C#N)cc3)c(Cc3ccccn3)n2c1,–,?,?,–,–,?
CCOc1ccccc1N1CCN(CC(O)COC2CCCc3ccccc32)CC1 (stereo not drawn),–,?,?,–,–,–
C=CC[C@H](CC(=O)N(CCO)Cc1ccccc1)C(=O)N[C@H](COC(=O)[C@@H](CC=C)Cc1ccc(F)cc1)Cc1ccccc1,16.4µM,20.6µM,20.6µM,–,?,?
Cc1ccc(Cl)cc1Nc1nc2ccccc2c2nncn12,·,23µM,?,–,–,·
Cc1ccc(N2C(=O)C(CC(=O)Nc3ccc(F)cc3)N(Cc3ccc4c(c3)OCO4)C2=O)cc1 (stereo not drawn),·,16.4µM,?,–,–,·
CC1Cc2ccccc2N1C(=O)COC(=O)CCc1nc2ccccc2c(=O)[nH]1 (stereo not drawn),–,18µM,29µM,–,–,–
CC(O)(c1ccccc1)c1nc(-c2cccc(C(F)(F)F)c2)cs1 (stereo not drawn),?,?,?,–,?,?
CCn1cc(C(=O)NCc2ccc(Cl)cc2)c(=O)c2cc(S(=O)(=O)N3CCOCC3)ccc21,–,23µM,21µM,–,–,–
CCc1nc(SCC(=O)c2ccc3c(c2)OCCO3)c2ccccc2n1,?,?,?,–,–,?
CCC(=O)N1c2ccc(S(=O)(=O)CCC(=O)NCc3ccccc3OC)cc2CC1C (stereo not drawn),·,–,?,–,–,·
c1ccc2c(N3CCCC3)nc(-c3ccncc3)nc2c1,–,18.4µM,?,–,–,–
CCc1cc(=O)n2[nH]c(C)c(-c3ccccc3OC)c2n1,–,?,–,–,–,–
CCN(CC)c1cc(C)c2cc(NC(=O)c3cccc(OC)c3OC)ccc2n1,·,6.5µM,16µM,–,?,·
CC(=O)Oc1cccc(O)c1,·,–,?,·,·,·
COc1cccc(OC(=O)CSc2nnc(-c3cccs3)o2)c1,·,–,–,–,–,·
Cc1ccccc1NS(=O)(=O)c1ccc2c(c1)CCC(=O)N2,·,·,·,–,–,·
COc1cccc(-c2ccc3c(c2)C2CC3CCN2C(=O)c2ccc(-c3ccccc3)cc2)c1 (stereo not drawn),–,18µM,?,–,–,–
COc1ccc(C(=O)c2ccc(OC)c(OC)c2OC)cc1,?,3.7µM,3.7µM,–,–,10µM
COc1cccc(/C=C2/Sc3ccc(C(=O)NCCCN4CCCC4)cc3NC2=O)c1,–,21µM,18µM,–,?,–
CCCCC1Cc2[nH]c(=S)[nH]c(=O)c2C(c2ccc(Cl)cc2)O1 (stereo not drawn),–,?,?,–,–,–
CCCn1c(=O)c2sccc2n2c(CCCC(=O)NCCc3ccc(Cl)cc3)nnc12,·,21µM,?,–,?,·
CC(=O)Nc1nnc(SCC(=O)NC2CCCC2)s1,–,–,–,–,–,–
CCCn1c(N)c(C(=S)NC(=O)C2CC2)c(=O)n(C)c1=O,–,–,–,–,–,–
COc1ccc(NC(=S)NCc2ccc(F)cc2)cc1,–,?,–,–,?,–

# Assay outcomes from PubChem.
